Experimental data reported in PubChem BioAssay.
Activity calls are given as the source filed them.

Experiments:
[1] = system: Human papillomavirus type 1a protein E7 (residues 44-93); assay: HPV1a E7 fragment binders on microarrays, primary screen, biochemical, small-molecule microarray, residues 44-93, 635 nm fluorescence (AID 1108); conditions: small-molecule microarray binding, fluorescence 635 nm; higher = more signal;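 also: E7 fragment applied at 1 µg/mL in TBST for 1 h at 4 C; score combines spot fluorescence with its signal to noise ratio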
[2] = modulators of HCV replicon luciferase signal, primary screen, HCV replication inhibitor project, Huh7 cells, luciferase reporter (AID 1109); conditions: 48 h, higher = more signal;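 also: huh7 hepatoma cells harbouring a luciferase neomycin HCV replicon reporter; luciferase luminescence as measure of HCV replicon replication; test concentration not given here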
[3] = target: Left-right determination factor 2 (Homo sapiens) (UniProt O00292); assay: LEFTY2 binders on small-molecule microarrays, primary screen, biochemical, small-molecule microarray, 635 nm fluorescence scan (AID 1110); conditions: LEFTY2 binding, higher = more signal
Sequence of Left-right determination factor 2 (Homo sapiens) (O00292 whole entry, looked up): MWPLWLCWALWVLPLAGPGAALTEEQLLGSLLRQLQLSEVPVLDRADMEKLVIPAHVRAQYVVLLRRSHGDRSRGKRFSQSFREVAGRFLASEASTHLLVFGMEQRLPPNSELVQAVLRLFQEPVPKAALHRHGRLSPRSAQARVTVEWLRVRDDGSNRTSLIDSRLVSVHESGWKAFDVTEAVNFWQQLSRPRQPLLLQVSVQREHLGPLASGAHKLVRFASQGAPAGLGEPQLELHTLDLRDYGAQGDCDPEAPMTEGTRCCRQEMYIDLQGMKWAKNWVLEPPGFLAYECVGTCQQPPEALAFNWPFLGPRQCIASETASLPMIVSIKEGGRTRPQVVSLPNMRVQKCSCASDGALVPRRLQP

[4] = target: Calmodulin-1 (Homo sapiens) (UniProt P0DP23); assay: CALM1 binders on microarrays, EGTA buffer, profiling panel, biochemical, small-molecule microarray, Cy5-labelled CALM1 (AID 1111); conditions: Cy5-CALM1 binding fluorescence, higher = more signal;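 also: labelled calmodulin applied in Tris saline Tween buffer holding calcium plus EGTA and DTT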
[5] = target: Calmodulin-1 (Homo sapiens) (UniProt P0DP23); assay: calcium-bound CALM1 binders on microarrays, profiling panel, artefact control for SMM control-protein annotation, biochemical, small-molecule microarray, Cy5-labelled CALM1, plus calcium (AID 1112); conditions: Cy5-CALM1 binding fluorescence, higher = more signal;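 also: score merges spot fluorescence with signal to noise from triplicate slides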
[6] = small-molecule microarray binders of probe aWnt5a, primary screen, biochemical, biotinylated probe, 635/667 nm fluorescence (AID 1113); conditions: higher = more signal;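 also: score merges 667 nm fluorescence intensity with signal-to-noise per printed feature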
[7] = small-molecule microarray binders of probe aShh, primary screen, biochemical, biotinylated probe, 635/667 nm fluorescence (AID 1114); conditions: higher = more signal;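 also: probe is biotin-labelled aShh protein from a stem cell growth factor screen; measures binding of labelled protein to compounds printed on the slide; score merges feature fluorescence at 667 nm with signal-to-noise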
[8] = small-molecule microarray binders of probe aNog, primary screen, biochemical, biotinylated probe, 635/667 nm fluorescence (AID 1115); conditions: higher = more signal;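 also: probe is biotinylated aNog protein used at 0.15 µg/mL for 1 h at 4 C; z-score combines 667 nm fluorescence of each spot with its signal to noise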
[9] = target: Torsin-1A-interacting protein 1 (Homo sapiens) (UniProt Q5JTV8); assay: LAP1 binders from COS7 cell lysate, primary screen, small-molecule microarray, 635/667 nm fluorescence (AID 1116); conditions: COS7-hLAP1 lysate binding, 635 nm fluorescence, higher = more signal
Sequence of Torsin-1A-interacting protein 1 (Homo sapiens) (Q5JTV8 whole entry, looked up): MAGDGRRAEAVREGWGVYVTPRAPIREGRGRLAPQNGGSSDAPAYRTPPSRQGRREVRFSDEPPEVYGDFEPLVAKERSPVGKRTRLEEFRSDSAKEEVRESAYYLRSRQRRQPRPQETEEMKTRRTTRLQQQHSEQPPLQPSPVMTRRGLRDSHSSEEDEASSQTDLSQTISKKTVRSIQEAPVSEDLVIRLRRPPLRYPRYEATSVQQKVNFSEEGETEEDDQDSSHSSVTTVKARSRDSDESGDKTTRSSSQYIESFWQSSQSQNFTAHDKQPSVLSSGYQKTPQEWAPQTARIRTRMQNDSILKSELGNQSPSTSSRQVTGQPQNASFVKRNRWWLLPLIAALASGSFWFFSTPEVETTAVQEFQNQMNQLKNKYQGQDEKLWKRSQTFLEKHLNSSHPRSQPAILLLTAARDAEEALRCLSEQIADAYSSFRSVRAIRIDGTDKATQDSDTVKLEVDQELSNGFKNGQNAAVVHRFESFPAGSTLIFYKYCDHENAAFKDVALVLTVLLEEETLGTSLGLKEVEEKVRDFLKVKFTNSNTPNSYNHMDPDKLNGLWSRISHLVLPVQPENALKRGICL

[10] = target: Alpha-bungarotoxin (Bungarus multicinctus) (UniProt P60615); assay: alpha-bungarotoxin binders on microarray, profiling panel, artefact control for SMM control protein annotation, biochemical, small-molecule microarray, Alexa647 label, 635/667 nm fluorescence (AID 1117); conditions: alpha-BTX-A647 binding fluorescence, higher = more signal
Sequence of Alpha-bungarotoxin (Bungarus multicinctus) (P60615 whole entry, looked up): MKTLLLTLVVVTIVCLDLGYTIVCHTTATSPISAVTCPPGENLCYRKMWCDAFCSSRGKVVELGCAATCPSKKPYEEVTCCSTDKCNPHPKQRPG

Albumin (Bos taurus) = Albumin (Bos taurus) (UniProt P02769); assay: bovine serum albumin binders on microarray, profiling panel, artefact control for SMM control protein annotation, biochemical, small-molecule microarray, Alexa647 label, 635/667 nm fluorescence (AID 1118); conditions: BSA-A647 binding, fluorescence 635 nm, higher = more signal;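 also: score merges 667 nm emission intensity and signal-to-noise per printed compound spot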
Sequence of Albumin (Bos taurus) (P02769 whole entry, looked up): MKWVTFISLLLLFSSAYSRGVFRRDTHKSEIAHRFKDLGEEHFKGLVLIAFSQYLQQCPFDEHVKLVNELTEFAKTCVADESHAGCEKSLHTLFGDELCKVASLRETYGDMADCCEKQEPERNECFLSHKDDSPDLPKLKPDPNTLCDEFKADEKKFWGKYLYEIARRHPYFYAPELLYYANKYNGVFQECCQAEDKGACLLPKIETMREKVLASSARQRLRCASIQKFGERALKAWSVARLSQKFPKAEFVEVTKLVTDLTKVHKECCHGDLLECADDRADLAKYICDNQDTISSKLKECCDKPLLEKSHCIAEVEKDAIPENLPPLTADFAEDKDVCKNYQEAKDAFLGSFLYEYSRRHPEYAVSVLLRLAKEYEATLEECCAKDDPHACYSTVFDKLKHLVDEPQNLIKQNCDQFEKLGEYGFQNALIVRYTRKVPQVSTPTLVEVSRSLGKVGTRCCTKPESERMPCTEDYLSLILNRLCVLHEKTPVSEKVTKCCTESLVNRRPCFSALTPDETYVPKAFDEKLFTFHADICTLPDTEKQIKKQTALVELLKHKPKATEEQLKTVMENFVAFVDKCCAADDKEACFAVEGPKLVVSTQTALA

[11] = small-molecule microarray binders of probe aXIP, primary screen, biochemical, NeuroSMM set, 635/667 nm fluorescence (AID 1119); conditions: higher = more signal, called active from +8 up or from −8 down;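 also: probe is the protein aXip251-270 applied at 1 µg/mL to compound-printed slides; binding of probe to printed compounds measured as 667 nm fluorescence plus signal to noise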
[12] = small-molecule binders of probe aNOTCH3, primary screen, biochemical, small-molecule microarray, 635/667 nm fluorescence (AID 1120); conditions: higher = more signal;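 also: probe is a biotin-tagged antibody raised against NOTCH3 rather than NOTCH3 protein; score merges spot fluorescence near 667 nm with spot signal to noise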
[13] = small-molecule binders of probe aNOTCH2, primary screen, biochemical, small-molecule microarray, 635/667 nm fluorescence (AID 1121); conditions: higher = more signal;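 also: score merges feature fluorescence read at 667 nm with its signal to noise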
[14] = target: Carbonic anhydrase 2 (Homo sapiens) (UniProt P00918); assay: CAII small-molecule binders, profiling panel, biochemical, small-molecule microarray, Alexa647-labelled CAII (AID 1122); conditions: CAII-A647 binding fluorescence, higher = more signal
[15] = COS7 lysate on small-molecule microarray, probe aHis, 635 nm (AID 1123); conditions: COS7 cell lysate, fluorescence, higher = more signal;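 also: z-score combines 667nm fluorescence intensity with signal-to-noise per printed compound spot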
[16] = compound binding in COS7 lysate, probe aLAP1, primary screen, cell lysate, small-molecule microarray (AID 1124); conditions: probe aLAP1, fluorescence, higher = more signal;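 also: lysate comes from COS7 cells expressing LAP1 and is applied at 0.3 µg/mL; score merges spot fluorescence near 667 nm with signal-to-noise over triplicate slides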
Sam68 (KHDRBS1) = assay: Sam68 small-molecule binders, primary screen, biochemical, small-molecule microarray, 635 nm fluorescence (AID 1125); conditions: small-molecule microarray binding, higher = more signal;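 also: score merges 667 nm channel intensity with signal to noise over triplicate slides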
[17] = system: Chordin-like protein 2 (CHRDL2); assay: CHRDL2 small-molecule binders, primary screen, biochemical, small-molecule microarray, 635 nm fluorescence (AID 1126); conditions: small-molecule microarray binding, fluorescence 635 nm; higher = more signal;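 also: printed compound slides probed with Chrdl2 protein at 4 µg/mL for 1 h at 4 C; score merges 667 nm emission intensity with signal to noise over three replicate slides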
[18] = target: Concanavalin-A (Canavalia ensiformis) (UniProt P02866); assay: ConA small-molecule binders, primary screen, artefact control for SMM control protein annotation, biochemical, small-molecule microarray, Alexa647 label, 635 nm (AID 1127); conditions: ConA-A647 binding fluorescence, higher = more signal;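 also: z combines 667 nm emission intensity with signal-to-noise across three replicate slides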
Sequence of Concanavalin-A (Canavalia ensiformis) (P02866 whole entry, looked up): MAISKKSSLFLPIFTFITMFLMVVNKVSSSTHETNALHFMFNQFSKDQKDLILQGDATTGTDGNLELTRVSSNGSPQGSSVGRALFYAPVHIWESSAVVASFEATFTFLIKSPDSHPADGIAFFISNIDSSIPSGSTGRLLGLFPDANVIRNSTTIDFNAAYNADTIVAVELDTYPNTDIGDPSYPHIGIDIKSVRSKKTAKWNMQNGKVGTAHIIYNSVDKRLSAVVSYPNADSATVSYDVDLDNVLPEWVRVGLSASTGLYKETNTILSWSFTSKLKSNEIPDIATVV

SMILES	composite z-score [1]	z-score [2]	composite z-score [3]	composite z-score [4]	composite z-score [5]	composite z-score [6]	composite z-score [7]	composite z-score [8]	composite z-score [9]	composite z-score [10]	composite z-score (Albumin (Bos taurus))	composite Z-score [11]	composite z-score [12]	composite z-score [13]	composite z-score [14]	composite z-score [15]	composite z-score [16]	composite z-score (Sam68 (KHDRBS1))	composite z-score [17]	composite z-score [18]
C[N+](C)(C)CCCC[C@@H]1NC(=O)[C@@H]2C[C@H](C(=O)O)[C@H](c3ccc(O)cc3)N2C1=O	-3.49	0.964	-0.566	-0.0386	0.305	-0.197	-0.141	-0.359	0.136	0.0213	0.594	-0.238 (inactive)	-0.223	-0.0798	0.381	-0.555	-0.534	-2.19	-0.827	0.0317
COCCOC(=O)N1C(=O)[C@@]2(c3cc(C#CCNC(N)=O)ccc31)[C@H](C(=O)N1CCCCCCC1)[C@H]1C(=O)O[C@H](c3ccccc3)[C@H](c3ccccc3)N1[C@@H]2c1ccc(O)cc1	0.964	-1.07	0.212	0.356	-0.947	-0.164	-0.214	-0.456	0.546	0.863	0.0763	0.559 (inactive)	0.239	-0.0714	0.354	0.654	0.285	1.11	0.626	1.03
CC(C)C(CO)N1C(=O)[C@]2(C)C3C(=O)OCCC/C=C\[C@H]3OC23C=CCN(c2ccc(Cl)cc2)C(=O)[C@@H]13 (stereo not given in full)	0.964	0.344	-1.03	-0.224	-0.193	-0.131	-0.138	0.563	-0.0952	-0.28	-0.187	-0.132 (inactive)	-0.157	-0.164	0.853	3.39	0.32	0.36	-0.883	-0.522
CCOC(=O)C[C@H]1[C@H](OC(=O)Cc2ccc3c(c2)OCO3)[C@@H](NC(=O)C2CCCCC2)c2cc(OCCCO)ccc2N1C(=O)c1ccc2ccccc2n1	1.33	-1.27	0.924	0.0105	-0.896	-0.1	-0.164	0.0862	0.746	0.663	0.245	-0.608 (inactive)	0.0418	0.358	0.312	0.746	0.15	1.08	1.21	0.662
CC(C)(C)OC(=O)CC[C@]1(C(=O)O)N=C(c2ccc(OCCCO)cc2)O[C@H]1c1ccccc1CN=[N+]=[N-]	-0.391	0.0879	-0.688	0.32	0.81	-0.136	0.0668	0.718	0.69	-0.489	0.472	-0.209 (inactive)	0.0165	0.0264	0.917	0.811	0.383	0.0075	-0.237	-0.192
